Measurements from PubChem BioAssay AID504594 (Broad Institute, 2011).
Screen size: about 2,000 compounds; fewer than 10 were called active. A selection follows. Unmarked numbers belong to inactive results.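 Rule for the calls: active = growth inhibition of at least 75% in every replicate, which also brings the mean inhibition to 75% or more; inconclusive = mean inhibition 75% or more but some replicate under 75%; inactive = the rest.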

Experiment: growth inhibition of PfHsp90-dependent yeast, primary screen, antimalarial PfHsp90 inhibitor project, S. cerevisiae, BacTiter-Glo luminescence (AID 504594);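 note: 0% = DMSO neutral control wells and 100% = 20 µM radicicol control wells; higher value means stronger growth inhibition because the sign is flipped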
Details: S. cerevisiae expressing PfHsp90, BacTiter-Glo growth, 48 h; at 9.4 µM; active compounds read high

SMILES | growth inhibition
COc1c2c(nc3occc13)C(CC=C(C)C)(OC)C(O)CC2 (centres undefined) | 3.58%
COc1ccc2c(c1OC)C(=O)N1C2SC[C@H]1C(=O)NC1CC(C)(C)NC(C)(C)C1 (some centres undefined) | 2.59%
C=C(C)[C@@H]1CC=C(CN2CCC(N3CCC(C(=O)N4CCCC4)CC3)CC2)CC1 | -0.183%
CCn1c(SCC(=O)c2ccccc2)nc2ccccc2c1=O | -10.3%
COc1ccccc1OCC(=O)O | -2.4%
Cc1ccccc1NC(=O)NCCc1c[nH]c2ccccc12 | 17.7%
CC1(C)NC(C(=O)O)Cc2c1[nH]c1ccccc21 (centres undefined) | 7.2%
Cc1ccc(CSCC(=O)N2CCCC2)cc1 | -5.17%
COc1ccc(C(=O)[C@H]2[C@H]3C(=O)N(c4ccccc4)C(=O)[C@H]3C3C=CC=NN32)cc1 (some centres undefined) | 15.9%
COc1ccc(-n2cc(CNCc3cccnc3)c(-c3cccc(F)c3)n2)cc1 | -18.3%
CCC(C)n1ncn(-c2ccc(N3CCN(c4ccc(OCC5COC(Cn6cncn6)(c6ccc(Cl)cc6Cl)O5)cc4)CC3)cc2)c1=O (centres undefined) | -1.74%
COc1ccccc1C1(CC(=O)N2CCCCC2)CCOC(C(C)C)C1 (centres undefined) | 14.4%
OCCC1CN(Cc2ccccc2-c2ccco2)CCN1C1CCCC1 (centres undefined) | -5.78%
CC1(C)Cc2nc3sc4c(=O)n(CC(N)=O)cnc4c3cc2CO1 | -2.88%
COc1ccc2cc(C(=O)Nc3ccc(S(N)(=O)=O)cc3)sc(=O)c2c1OC | 5.36%
Cc1ccc(C(=O)Nc2ccc(O)cc2C(=O)O)cc1C | 4.07%
COc1ccc(C(=O)Nc2ncc3c(n2)CC(C)CC3=O)cc1 (centres undefined) | -12.5%
CC(=O)c1ccc(CCCCCCCCCC(=O)O)s1 | -16.6%
Cc1ccc2[nH]c3c(c2c1)CN(C(=O)CN1CCSCC1)CC3 | -8.61%
COC(=O)c1[nH]c(=O)c2ccccc2c1O | -11.7%

SMILES | growth inhibition
Cc1csc(-c2coc3cc(O)cc(C)c3c2=O)n1 | 23.5%
O=C(Nc1ccc(F)c([N+](=O)[O-])c1)c1ccc2c(c1)OCCO2 | -4.38%
CCOC(=O)C1(Cc2cccc(Cl)c2)CCCN(C2CCN(C(C)=O)CC2)C1 (centres undefined) | -10.8%
CCOC(=O)C1=C(N)Oc2c(oc(CO)cc2=O)C1c1ccc(F)c(F)c1 (centres undefined) | -16.3%
O=C1NCC2=C1C(c1ccccc1)Nc1ccccc1N2 (centres undefined) | 6.48%
Cc1nc2ccccc2n1CC(=O)NC1CCCC1 | -8.15%
CC(C)NS(=O)(=O)c1ccc(OCC(=O)Nc2cccc(F)c2)cc1 | 4.62%
O=C(Oc1cccccc1=O)c1ccccc1 | 11%
CC1(C)CC(CC(=O)O)(c2ccc(Cl)cc2)CCO1 (centres undefined) | 4.78%
COc1cccc(N2CC34C=CC(O3)C(C(=O)O)C4C2=O)c1 (centres undefined) | -1.36%
COc1ccc(C=NCC2COc3ccccc3O2)cc1OC (centres undefined) | 13.6%
O=[N+]([O-])c1ccc(O)c2ncccc12 | 93.7% (active)
CC1(C)CC(C(CC(=O)O)c2ccccc2)CCO1 (centres undefined) | -0.107%
CC(C)c1ccc(/C=C/C(=O)O)cc1 | -10.9%
COc1ccc(-c2[nH]ncc2C=O)cc1OC | 7.91%
Cn1c(SCC(=O)c2ccccc2)nnc1-c1ccncc1 | 0.861%
Cn1nc(-c2ccccn2)nc2c(=O)n(C)c(=O)nc1-2 | -12.4%
O=C1C=CC(=O)C(C2=C3C(=O)N(CCc4ccccc4)CC(=O)N3CCC2)=C1 | 0.713%
CCc1ccc(CN(C)Cc2nc(Cc3ccccc3)no2)nc1 | -0.638%
CC1(C)Oc2ccc(C#N)cc2[C@@H](N2CCCC2=O)[C@@H]1O | 7.78%

SMILES | growth inhibition
Cn1cnc2c1c(=O)n(CC(O)CO)c(=O)n2C (centres undefined) | -5.12%
CC(C)CC(=O)NC(NC(=O)CC(C)C)c1cccc([N+](=O)[O-])c1 | 2.96%
O=C1CC(c2ccc(F)cc2)Cc2nc(NCC3CCCO3)ncc21 (centres undefined) | 6.43%
CC(=O)NC(Cc1c[nH]c2ccccc12)C(=O)N/N=C/c1ccccc1 (centres undefined) | 13.4%
C[N+]12CCCCC1C(COC(=O)c1ccc3c(c1)OCO3)CCC2 (centres undefined) | 1.34%
COc1ccc(C(=O)O)cc1F | -4.03%
O=C(/C=C/c1ccc(F)cc1)NC(=S)N1CCCCC1c1cccnc1 (centres undefined) | 4.68%
COc1ccc2[nH]c3c(c2c1)CCn1c-3nc2ccccc2c1=O | 0.118%
COC(=O)c1ccccc1NC(=O)NCc1ccccc1 | -7.31%
CC1CCN(C(=O)Oc2ccccc2)CC1 | 5.73%
CC(C)CCc1noc(CN2CCC(CCN3CCCC3=O)CC2)n1 | 4.25%
Nc1cccc2c1nnn2C1OC(CO)C(O)C(O)C1O (centres undefined) | -0.754%
CC(C)NC(=O)C1(c2ccccc2)CCOCC1 | -8.01%
COc1cc(NC(=O)N[C@@H](Cc2ccccc2)C(=O)O)cc(OC)c1 | 5.35%
O=C(Cc1cccc2ccccc12)N1CC[C@@]2(O)CCCC[C@H]2C1 | -9.85%
CCNC(=S)N1CCN(CCN2C(=O)c3cccc4cccc(c34)C2=O)CC1 | 2.01%
Cc1c(Cc2ccccc2)c(=O)oc2c(CN(C)C)c(O)c(Cl)cc12 | -2.33%
CCOC(=O)c1ccc(N2C(=O)C(CC(=O)NC)N(CCc3ccc(OC)c(OC)c3)C2=S)cc1 (centres undefined) | 8.13%
COc1ccc(CNC(=O)C2CCCN2C)cc1OC (centres undefined) | -16.4%
